Our source for the growth values is PubChem BioAssay (NCI).

What all share (assay): NCI-60 one-dose screen, 48 h (100 = growth as untreated, 0 = no growth, -100 = all killed)
The subject of one assay is SK-MEL-2 melanoma. The note with it: 10 µM unless noted.
Another assay deals with EKVX NSCLC. Conditions: 10 µM unless noted.
A further assay relates to SN12C renal. Conditions: 10 µM unless noted.
In another assay the test system is UO-31 renal. The note with it: 10 µM unless noted.
The subject of another assay is TK-10 renal. The note with it: 10 µM unless noted.
The next assay has as its system ACHN renal. The note with it: 10 µM unless noted.
For another assay, the system named is CAKI-1 renal. The note with it: 10 µM unless noted.
The next assay relates to A498 renal. Conditions: 10 µM.
For another assay, the system named is HL-60(TB) leukemia. Conditions: 10 µM unless noted.
The next assay relates to CCRF-CEM leukemia. The note with it: 10 µM unless noted.

Compounds without any hit were thinned out: in the full panel of roughly 83,000, 20% have a hit.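 Negative percent growth values reflect cell death: -40 means 40% of the cells present at the start died, and -100 means all died.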 A number with no mark means an inactive call. Activity calls are given as the source filed them. Rule for the calls: active = growth percent below 10; inactive = the rest.

With `CCC[CH2][Sn]([CH2]CCC)([CH2]CCC)[O]c1ccc(Cl)cc1Cl`, the growth was -66.9% (active) in the assay on SK-MEL-2 melanoma; -51.7% (active) with EKVX NSCLC; -69% (active) in the assay on SN12C renal; -85.3% (active) in the assay on UO-31 renal; -91.7% (active) in the assay with TK-10 renal; -69.5% (active) in the assay with ACHN renal. Besides, the growth in the assay on CAKI-1 renal was -56.6% (active); with A498 renal it was -98.1% (active); in the assay with HL-60(TB) leukemia, -23.9% (active).

As for `C/C(=C\c1ccn(-c2ccc(N)c(F)c2)n1)[C@@H]1C[C@@H]2O[C@]2(C)CCC[C@H](C)[C@H](O)[C@@H](C)C(=O)C(C)(C)[C@@H](O)CC(=O)O1`, the growth in the assay with SK-MEL-2 melanoma is 23.2%; in the assay on EKVX NSCLC, 42.2%; in the assay on SN12C renal, 35.7%; in the assay on UO-31 renal, 36.9%; in the assay with TK-10 renal, 44.6%; in the assay on ACHN renal it was 44.6%. Besides, the growth was 37.5% in the assay with CAKI-1 renal, 13% in the assay with A498 renal, 5.44% (active) in the assay with HL-60(TB) leukemia and 12.1% in the assay with CCRF-CEM leukemia.

Consider `CCCCCCC(=O)NC1=C(N2CC2)C(=O)C(NC(=O)CCCCCC)=C(N2CC2)C1=O`, for which the growth in the assay on SK-MEL-2 melanoma is 73%; in the assay on EKVX NSCLC it was 78.3%; in the assay on SN12C renal, 41.7%; in the assay with UO-31 renal it was 43.1%; in the assay on TK-10 renal it was 75.5%; in the assay with ACHN renal, 32.9%. For the same molecule, the growth with CAKI-1 renal is 45.6%; in the assay with A498 renal it was 66.9%; in the assay on HL-60(TB) leukemia it was 16.8%.

For the molecule `COC1CC2c3ccccc3C1C(C)=[N+]2C` (configuration not stated), the growth in the assay with SK-MEL-2 melanoma was 91.8%; with EKVX NSCLC it was 97.4%; with SN12C renal, 94.1%; with UO-31 renal it was 94%; with TK-10 renal it was 98.8%; with ACHN renal, 99.3%. Moreover, the growth in the assay with CAKI-1 renal was 69.3%; in the assay with A498 renal it was 80.8%; in the assay on HL-60(TB) leukemia, 113%.

Regarding `Clc1cccc(NCOOC2(OOCNc3cccc(Cl)c3)CCCCCC2)c1`, the growth in the assay with SK-MEL-2 melanoma is 92.4%; in the assay with EKVX NSCLC it was 89%; with SN12C renal, 95.4%; with UO-31 renal, -47.3% (active); in the assay with TK-10 renal, 92.2%; in the assay on ACHN renal, 80.5%. For the same molecule, the growth in the assay with CAKI-1 renal is 36%; in the assay with A498 renal it was 98.8%; in the assay on HL-60(TB) leukemia, 78.8%; in the assay on CCRF-CEM leukemia it was 80.2%.

Regarding `CCn1c2ccccc2c2cc(C(=O)c3cccc4c3CCCN4)ccc21`, the growth in the assay with SK-MEL-2 melanoma is 99.5%; in the assay on EKVX NSCLC, 99.3%; in the assay with SN12C renal, 93.7%; with UO-31 renal, 94.1%; with TK-10 renal, 107%; in the assay on ACHN renal it was 102%. For the same molecule, the growth is 99.3% with CAKI-1 renal, 112% with A498 renal, 110% in the assay with HL-60(TB) leukemia and 120% in the assay with CCRF-CEM leukemia.

Regarding `CC[C@H](C)[C@H](NC(=O)[C@H]1CCCCN1C)C(=O)N(C)[C@H](C[C@@H](OC(C)=O)c1nc(C(=O)N[C@@H](Cc2ccccc2)C[C@H](C)C(=O)OC)cs1)C(C)C`, the growth in the assay on SK-MEL-2 melanoma was 42.8%; in the assay with EKVX NSCLC, 36.7%; in the assay with SN12C renal it was 37.2%; in the assay with UO-31 renal it was 40.3%; in the assay with TK-10 renal, 18.1%; in the assay on ACHN renal, 13.6%. Besides, the growth with CAKI-1 renal is 32.2%; in the assay on A498 renal it was 7.53% (active); in the assay on HL-60(TB) leukemia, -38.6% (active).

Turning to `COc1cc(NC(C)CCCNC2CN3CCC2CC3)c2ncccc2c1` (configuration not stated), the growth in the assay with SK-MEL-2 melanoma is 91.7%; in the assay on EKVX NSCLC, 71.2%; in the assay on SN12C renal, 86%; in the assay with UO-31 renal, 38.3%; with TK-10 renal, 79.8%; in the assay on ACHN renal it was 84.9%. The growth with CAKI-1 renal was 78.1%; in the assay on A498 renal it was 57.2%; with HL-60(TB) leukemia, 65.9%.

`CC(=O)OC1C(OC/C2=C/C3[C@@H](C(C)C)CC=C(C)[C@@H]3CC(OC(=O)/C=C/c3cn(C)cn3)[C@]3(C)C=C[C@@]2(O)O3)OCC(O)C1O` (some centres not stated): the growth was 45.6% in the assay on SK-MEL-2 melanoma; 33.9% in the assay with EKVX NSCLC; 44.2% in the assay on SN12C renal; 40.4% with UO-31 renal; 32.3% with TK-10 renal; 45% in the assay with ACHN renal. The growth is 37% in the assay on CAKI-1 renal, 13.2% with A498 renal, -3.65% (active) in the assay with HL-60(TB) leukemia and 22.5% in the assay with CCRF-CEM leukemia.

As for `c1cnc2[nH]cc(-c3csc(-c4cn(CCCCN5CCOCC5)c5ccccc45)n3)c2c1`, the growth is 87.8% in the assay on SK-MEL-2 melanoma; 64% with EKVX NSCLC; 67% in the assay with SN12C renal; 25.4% with UO-31 renal; 64.4% with TK-10 renal; 32.4% in the assay on ACHN renal. Besides, the growth with CAKI-1 renal is 44.3%; in the assay on A498 renal it was 56.8%; in the assay on HL-60(TB) leukemia it was -58.2% (active); with CCRF-CEM leukemia, 10.1%.

For the molecule `N#CC1(c2ccccc2)CCN(Cc2ccccc2)CC1`, the growth was 99.6% in the assay with SK-MEL-2 melanoma; 96.2% in the assay with EKVX NSCLC; 114% in the assay with SN12C renal; 108% in the assay on UO-31 renal; 88.4% in the assay with TK-10 renal; 98% with ACHN renal. Also, the growth in the assay with CAKI-1 renal is 94.7%; with A498 renal it was 64.8%; in the assay on HL-60(TB) leukemia, 102%; in the assay on CCRF-CEM leukemia it was 86.3%.

As for `COc1ccc(/C=C\c2cc(OC)c(OC)c(OC)c2)cc1NC(=O)/C=C/c1cc(OC)c(OC)c(OC)c1`, the growth in the assay on SK-MEL-2 melanoma is 47%; in the assay on EKVX NSCLC, 61.6%; with SN12C renal, 71.6%; with UO-31 renal, 31.9%; with TK-10 renal, 82%; with ACHN renal, 53.9%. In addition, the growth is 31.5% with CAKI-1 renal, -3.68% (active) in the assay on A498 renal and 15.7% with HL-60(TB) leukemia.

For the molecule `O=[As](O)(O)c1ccccc1[As](=O)(O)O`, the growth in the assay with SK-MEL-2 melanoma was 119%; with EKVX NSCLC, 110%; in the assay with SN12C renal it was 110%; in the assay with UO-31 renal it was 78.8%; in the assay on TK-10 renal it was 119%; in the assay on ACHN renal, 91.1%. The growth in the assay with CAKI-1 renal was 94.5%; in the assay on A498 renal it was 102%; with HL-60(TB) leukemia, 113%.

`CCCCOc1ccc(C(N)Cc2ccccc2)cc1` (configuration not stated): the growth with SK-MEL-2 melanoma is 107%; in the assay on EKVX NSCLC it was 91.8%; in the assay on SN12C renal, 95.4%; in the assay on UO-31 renal it was 74.6%; in the assay with TK-10 renal, 98%; in the assay on ACHN renal, 90.5%. For the same molecule, the growth is 84.1% in the assay on CAKI-1 renal, 65% in the assay on A498 renal and 84.7% in the assay with HL-60(TB) leukemia.
